In PubChem BioAssay AID1159580 (chemical genetic matrix, 2015):
About 2,000 (36%) of roughly 5,500 compounds were called active. Another 18% or so got no clear call; they are omitted. Rule as the data show it: active = normalized growth mostly below about 0.91 (no sharp cut-off); inconclusive = no clear call, values can overlap the other calls; inactive = mostly above about 0.92. The list shows a part of the results.

Experiment: chemical genetic growth profiling, strain panel (AID 1159580);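 also: tested at 20 µM; growth read once vehicle control cultures reached saturation at 30 °C; 1 = growth at the plate median or of vehicle wells; lower values mean less growth of the strain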
Conditions: growth OD

Measured: normalized growth

CC(=O)Nc1ccc(O)cc1
active: S. cerevisiae deletion strains, locus YKL068W, hits give low values 0.936 | S. cerevisiae deletion strains, locus YNL298W, strain CLA4, hits give low values 0.897 | S. cerevisiae deletion strains, locus YPR141C, strain kar3, hits give low values 0.911
inactive: S. cerevisiae deletion strains, locus YJR075W, strain HOC1, hits give low values 1.06 | S. cerevisiae deletion strains, locus YKL009W, strain mrt4, hits give low values 0.952 | S. cerevisiae deletion strains, locus YKL085W, strain MDH1 (second series), hits give low values 0.943 | S. cerevisiae deletion strains, locus YKL085W, strain MDH1, hits give low values 0.943 | S. cerevisiae deletion strains, locus YKL160W, strain elf1, hits give low values 1.01 | S. cerevisiae deletion strains, locus YKR001C, strain vps1, hits give low values 0.982 | S. cerevisiae deletion strains, locus YKR026C, strain gcn3, hits give low values 1.02 | S. cerevisiae deletion strains, locus YKR091W, strain srl3, hits give low values 1.01 | S. cerevisiae deletion strains, locus YLL001W, strain dnm1, hits give low values 0.998 | S. cerevisiae deletion strains, locus YLL026W, hits give low values 1.02 | S. cerevisiae deletion strains, locus YLL041C, strain sdh2, hits give low values 1.01 | S. cerevisiae deletion strains, locus YLR027C, strain aat2, hits give low values 1.01 | S. cerevisiae deletion strains, locus YLR039C, strain RIC1, hits give low values 0.742 | S. cerevisiae deletion strains, locus YLR058C, strain SHM2, hits give low values 0.984 | S. cerevisiae deletion strains, locus YLR102C, strain apc9, hits give low values 0.986 | S. cerevisiae deletion strains, locus YLR113W, strain HOG1, hits give low values 0.974 | S. cerevisiae deletion strains, locus YLR221C, strain rsa3, hits give low values 0.989 | S. cerevisiae deletion strains, locus YLR258W, strain gsy2, hits give low values 1.02 | S. cerevisiae deletion strains, locus YLR262C, strain YPT6 (second series), hits give low values 1.04 | S. cerevisiae deletion strains, locus YLR262C, strain YPT6, hits give low values 0.772 | S. cerevisiae deletion strains, locus YLR268W, strain sec22, hits give low values 0.978 | S. cerevisiae deletion strains, locus YLR320W, strain mms22, hits give low values 1.01 | S. cerevisiae deletion strains, locus YLR330W, strain CHS5, hits give low values 0.986 | S. cerevisiae deletion strains, locus YLR342W, strain FKS1 (second series), hits give low values 1.05 | S. cerevisiae deletion strains, locus YLR342W, strain FKS1, hits give low values 1.03 | S. cerevisiae deletion strains, locus YLR357W, strain rsc2, hits give low values 1.02 | S. cerevisiae deletion strains, locus YLR370C, strain arc18, hits give low values 1.01 | S. cerevisiae deletion strains, locus YLR371W, strain rom2, hits give low values 0.999 | S. cerevisiae deletion strains, locus YLR384C, strain iki3, hits give low values 1.01 | S. cerevisiae deletion strains, locus YLR418C, strain cdc73, hits give low values 1.08 | S. cerevisiae deletion strains, locus YML016C, strain PPZ1, hits give low values 0.975 | S. cerevisiae deletion strains, locus YML032C, strain rad52, hits give low values 0.971 | S. cerevisiae deletion strains, locus YML120C, strain ndi1, hits give low values 1.02 | S. cerevisiae deletion strains, locus YML124C, strain tub3, hits give low values 0.972 | S. cerevisiae deletion strains, locus YMR058W, strain fet3, hits give low values 1.03 | S. cerevisiae deletion strains, locus YMR078C, strain ctf18, hits give low values 0.986 | S. cerevisiae deletion strains, locus YMR125W, strain sto1, hits give low values 1.01 | S. cerevisiae deletion strains, locus YMR129W, hits give low values 1.01 | S. cerevisiae deletion strains, locus YMR205C, strain PFK2, hits give low values 1.02 | S. cerevisiae deletion strains, locus YMR223W, strain ubp8, hits give low values 0.98 | S. cerevisiae deletion strains, locus YMR231W, strain pep5, hits give low values 1.03 | S. cerevisiae deletion strains, locus YMR307W, strain GAS1, hits give low values 0.876 | S. cerevisiae deletion strains, locus YNL067W, strain RPL9B, hits give low values 1.04 | S. cerevisiae deletion strains, locus YNL071W, strain lat1, hits give low values 1.02 | S. cerevisiae deletion strains, locus YNL153C, strain GIM3, hits give low values 0.998 | S. cerevisiae deletion strains, locus YNL183C, strain NPR1, hits give low values 0.955 | S. cerevisiae deletion strains, locus YNL209W, strain ssb2, hits give low values 1.02 | S. cerevisiae deletion strains, locus YNL233W, strain BNI4, hits give low values 1.03 | S. cerevisiae deletion strains, locus YNL248C, strain rpa49, hits give low values 0.998 | S. cerevisiae deletion strains, locus YNL250W, strain rad50, hits give low values 0.937 | S. cerevisiae deletion strains, locus YNL271C, strain bni1, hits give low values 0.936 | S. cerevisiae deletion strains, locus YNL307C, strain MCK1, hits give low values 1.01 | S. cerevisiae deletion strains, locus YNL322C, strain KRE1 (second series), hits give low values 1.02 | S. cerevisiae deletion strains, locus YNR049C, strain mso1, hits give low values 1.03 | S. cerevisiae deletion strains, locus YNR052C, strain pop2, hits give low values 0.974 | S. cerevisiae deletion strains, locus YOL006C, strain TOP1, hits give low values 1.14 | S. cerevisiae deletion strains, locus YOL012C, strain htz1 0.778 | S. cerevisiae deletion strains, locus YOL147C, strain pex11, hits give low values 0.98 | S. cerevisiae deletion strains, locus YOR001W, strain rrp6, hits give low values 1.01 | S. cerevisiae deletion strains, locus YOR061W, strain CKA2, hits give low values 0.972 | S. cerevisiae deletion strains, locus YOR069W, strain VPS5, hits give low values 0.984 | S. cerevisiae deletion strains, locus YOR070C, strain gyp1, hits give low values 1.01 | S. cerevisiae deletion strains, locus YOR080W, strain dia2, hits give low values 1.03 | S. cerevisiae deletion strains, locus YOR083W, strain WHI5, hits give low values 0.988 | S. cerevisiae deletion strains, locus YOR106W, strain vam3, hits give low values 1.01 | S. cerevisiae deletion strains, locus YOR136W, strain idh2, hits give low values 1.01 | S. cerevisiae deletion strains, locus YOR144C, strain elg1, hits give low values 0.968 | S. cerevisiae deletion strains, locus YOR184W, strain ser1, hits give low values 0.998 | S. cerevisiae deletion strains, locus YOR231W, strain MKK1, hits give low values 0.997 | S. cerevisiae deletion strains, locus YOR265W, strain rbl2, hits give low values 1.02 | S. cerevisiae deletion strains, locus YOR270C, strain vph1, hits give low values 1.02 | S. cerevisiae deletion strains, locus YOR290C, strain snf2, hits give low values 1 | S. cerevisiae deletion strains, locus YOR316C, strain cot1, hits give low values 0.982 | S. cerevisiae deletion strains, locus YPL051W, strain arl3, hits give low values 1.01 | S. cerevisiae deletion strains, locus YPL055C, strain LGE1, hits give low values 1 | S. cerevisiae deletion strains, locus YPL078C, strain atp4, hits give low values 1.01 | S. cerevisiae deletion strains, locus YPL106C, strain sse1, hits give low values 1.02 | S. cerevisiae deletion strains, locus YPL240C, strain hsp82, hits give low values 1.02 | S. cerevisiae deletion strains, locus YPL241C, strain CIN2, hits give low values 0.981 | S. cerevisiae deletion strains, locus YPL256C, strain CLN2, hits give low values 0.982 | S. cerevisiae deletion strains, locus YPR119W, strain clb2, hits give low values 0.973 | S. cerevisiae deletion strains, locus YPR163C, strain tif3, hits give low values 0.992 | S. cerevisiae deletion strains, locus YPR167C, strain met16, hits give low values 0.972 | S. cerevisiae deletion strains, strain wtn01, hits give low values 0.967 | S. cerevisiae strains, strain wild type, hits give low values 0.953
